Assay [1] can be described thus: anti-His antibody binders, primary screen, artefact control for SMM control protein annotation, biochemical, small-molecule microarray, 635 nm fluorescence (AID 1128).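 Also: score merges feature fluorescence with signal-to-noise for each printed compound spot.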 As to conditions: anti-His Alexa647 antibody binding, higher = more signal.
Assay [2] relates to Human papillomavirus type 1a E7 protein (residues 1-88). Briefly: HPV1a E7 small-molecule binders, primary screen, biochemical, small-molecule microarray, residues 1-88, 635 nm (AID 1129). As to conditions: small-molecule microarray binding, fluorescence 635 nm; higher = more signal.
Assay [3] has as its target Focal adhesion kinase 1 (Homo sapiens) (UniProt Q05397). Description: small-molecule microarray binders of FAK, primary screen, biochemical, 635/667 nm fluorescence, BSA, DTT (AID 1130).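 Also: composite of spot emission at 667 nm and signal to noise over triplicate slides.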 Conditions: PTK2 binding, 635 nm fluorescence, higher = more signal.
For assay [4], the system named is Fibrinogen (Alexa647-labelled). Description: fibrinogen binders on compound microarrays, profiling panel, artefact control for SMM control-protein annotation, biochemical, small-molecule microarray, 635/667 nm fluorescence (AID 1131).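 Also: z-score merges 667 nm fluorescence with per-spot signal-to-noise over triplicate slides.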 Conditions: fibrinogen-A647 binding fluorescence, higher = more signal.
For assay [5], the target named is Follistatin (Homo sapiens) (UniProt P19883). Description: follistatin binders on small-molecule microarrays, primary screen, biochemical, small-molecule microarray, 635/667 nm fluorescence (AID 1132). As to conditions: FST binding, 635 nm fluorescence, higher = more signal.
Chain of Follistatin (Homo sapiens) (P19883 whole entry, looked up): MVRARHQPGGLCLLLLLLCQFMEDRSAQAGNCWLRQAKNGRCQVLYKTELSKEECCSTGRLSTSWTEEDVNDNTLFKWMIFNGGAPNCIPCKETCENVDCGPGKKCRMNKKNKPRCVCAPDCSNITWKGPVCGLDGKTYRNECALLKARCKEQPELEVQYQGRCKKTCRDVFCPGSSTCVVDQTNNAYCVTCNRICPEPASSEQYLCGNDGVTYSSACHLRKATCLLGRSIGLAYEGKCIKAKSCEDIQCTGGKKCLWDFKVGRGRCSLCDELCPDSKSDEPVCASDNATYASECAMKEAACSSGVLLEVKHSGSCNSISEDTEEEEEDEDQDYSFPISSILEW
The target in assay [6] is Fibroblast growth factor 2 (Homo sapiens) (UniProt P09038). Briefly: FGF2 binders on small-molecule microarrays, primary screen, biochemical, small-molecule microarray, 635/667 nm fluorescence (AID 1133). Conditions: small-molecule microarray binding, FGF2, fluorescence 635/667; higher = more signal.
Chain of Fibroblast growth factor 2 (Homo sapiens) (P09038 whole entry, looked up): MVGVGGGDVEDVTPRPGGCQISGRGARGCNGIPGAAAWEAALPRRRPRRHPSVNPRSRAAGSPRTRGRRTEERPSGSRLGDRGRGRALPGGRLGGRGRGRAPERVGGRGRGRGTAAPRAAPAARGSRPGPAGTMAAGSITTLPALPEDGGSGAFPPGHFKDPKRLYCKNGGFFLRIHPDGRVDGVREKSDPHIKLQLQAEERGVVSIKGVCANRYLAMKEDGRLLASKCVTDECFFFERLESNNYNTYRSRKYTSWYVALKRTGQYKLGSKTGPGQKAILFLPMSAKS
A short description of assay [7]: mitochondrial membrane potential change in A549 cells, profiling panel, cell-based, JC-1 fluorescence, basal, 24 h, 100 nL (AID 1138).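 Also: A549 lung adenocarcinoma cells under basal conditions with no added stimulus; test concentration not given here.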 As to conditions: higher = more signal.
For the next assay, the system named is Lefty1. Description: Lefty1 binders on small-molecule microarrays, primary screen, biochemical, small-molecule microarray, 635/667 nm fluorescence (AID 1139). As to conditions: small-molecule microarray binding, fluorescence 635/667; higher = more signal.
Assay [8] deals with wheat germ agglutinin (Triticum aestivum), Alexa647-labelled. Description: wheat germ agglutinin binders on compound microarrays, profiling panel, artefact control for SMM control-protein annotation, biochemical, small-molecule microarray, 635/667 nm fluorescence (AID 1140).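 Also: score merges 667 nm feature emission with signal to noise over triplicate slides.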 Conditions: WGA-A647 binding, 635 nm fluorescence, higher = more signal.
Assay [9] addresses Luciferin 4-monooxygenase (Photinus pyralis) (UniProt P08659). Description: firefly luciferase enzyme inhibitors, primary screen, biochemical, luminescence, purified enzyme, 2006 set (AID 1141).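 Also: cell-free assay with purified firefly luciferase at 100 ng per well in PBS; test concentration not given here.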 Conditions: SteadyGlo luminescence, 30 min, higher = more signal, called active from +8 up or from −8 down.
Assay [10] has as its system Wnt5a (protein binding on small-molecule microarray). Briefly: Wnt5a binders on small-molecule microarray, primary screen, biophysical, 635/667 nm fluorescence (AID 1142).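 Also: fluorescence read at 667 nm with signal to noise per printed feature.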 Conditions: 635 nm fluorescence, higher = more signal.
The nature of assay [11]: cell viability in Huh7 cells, primary screen, cytotoxicity control for HCV replication inhibitor project, CellTiter-Glo luminescence, basal, 48 h (AID 1143).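 Also: Huh7 hepatoma cells carrying a hepatitis C replication reporter with no stimulus; test concentration not given here.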 As to conditions: Huh7 HCV replicon, higher = more signal, called active from +8 up or from −8 down. In general terms: In ATP-based viability assays light output follows the ATP content of the culture.
Assay [12] can be described thus: P. aeruginosa biofilm formation inhibitors, primary screen, PAO1 strain, BacTiter-Glo luminescence, LB-PBS (AID 1144). As to conditions: 12 h, higher = more signal.
A short description of assay [13]: CREB reporter modulators without forskolin, primary screen, cell-based, PC12, CRE-LacZ reporter, unstimulated (AID 1145). Conditions: no forskolin, luminescence, 4.5 h, higher = more signal, called active from +8 up or from −8 down.
Assay [14] can be described thus: CREB reporter modulators under forskolin, primary screen, cell-based, PC12, CRE-LacZ reporter, forskolin-stimulated (AID 1146).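 Also: PC12 cells with 6xCRE LacZ reporter stimulated by forskolin 10 µM; beta-galactosidase reporter signal reflecting CREB driven transcription.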 Conditions: luminescence, 4.5 h, higher = more signal, called active from +8 up or from −8 down.
In assay [15] the target is Streptavidin (Streptomyces avidinii) (UniProt P22629). Briefly: streptavidin binders on small-molecule microarray, primary screen, artefact control for SMM compound annotation, biophysical, 635/667 nm fluorescence (AID 1147).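 Also: signal reflects streptavidin binding to arrayed compounds as a control protein.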 Conditions: streptavidin binding, higher = more signal.
Chain of Streptavidin (Streptomyces avidinii) (P22629 whole entry, looked up): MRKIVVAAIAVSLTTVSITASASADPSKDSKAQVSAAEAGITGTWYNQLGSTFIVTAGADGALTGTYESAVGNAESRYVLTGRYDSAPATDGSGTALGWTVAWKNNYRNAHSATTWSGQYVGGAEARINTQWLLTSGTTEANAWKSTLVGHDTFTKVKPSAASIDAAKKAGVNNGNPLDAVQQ
Assay [16] is described as follows: small-molecule binders of probe aInhba, primary screen, biochemical, small-molecule microarray, 635/667 nm fluorescence (AID 1148).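 Also: score merges 667nm spot fluorescence with signal-to-noise for antibody binding to printed compounds.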 Conditions: higher = more signal.
For assay [17], the target named is Torsin-1A (Homo sapiens) (UniProt O14656). Briefly: torsin A binders from cell lysate, primary screen, small-molecule microarray, wild-type, 635/667 nm (AID 1149). Conditions: COS7 hTOR1A-WT lysate, 635 nm fluorescence, higher = more signal.
Chain of Torsin-1A (Homo sapiens) (O14656 whole entry, looked up): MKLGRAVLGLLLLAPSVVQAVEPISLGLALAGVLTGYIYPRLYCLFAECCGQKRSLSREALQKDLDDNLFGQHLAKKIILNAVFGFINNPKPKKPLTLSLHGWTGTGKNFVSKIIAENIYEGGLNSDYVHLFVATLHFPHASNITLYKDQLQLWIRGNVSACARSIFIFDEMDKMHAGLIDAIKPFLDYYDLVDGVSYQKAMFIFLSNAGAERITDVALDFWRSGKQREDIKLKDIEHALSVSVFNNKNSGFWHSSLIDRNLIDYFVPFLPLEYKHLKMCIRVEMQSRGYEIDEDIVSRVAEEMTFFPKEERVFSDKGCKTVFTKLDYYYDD
Assay [18] has the same target. Briefly: small-molecule binders of mutant TOR1A in lysate, primary screen, cell lysate, small-molecule microarray, COS7 lysate, 635/667 nm fluorescence (AID 1150).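 Also: score pools 667 nm emission and signal to noise measuring lysate protein binding.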 As to conditions: COS7 hTOR1A mutant lysate, 635 nm fluorescence, higher = more signal.
For assay [19], the system named is Sonic hedgehog protein (Shh). Briefly: small-molecule binders of Shh protein, primary screen, biochemical, small-molecule microarray, 635/667 nm fluorescence (AID 1151).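 Also: Shh protein binding to compounds spotted on small-molecule microarray slides; score combines spot fluorescence intensity with signal-to-noise across triplicate slides.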 Conditions: small-molecule microarray binding, 635 nm fluorescence; higher = more signal.

The source made the active and inactive calls. Unless noted, no rule for the calls is given here.

Composite z-score and z-score data for five compounds are collected here from PubChem BioAssay.

Chain of Focal adhesion kinase 1 (Homo sapiens) (Q05397 whole entry, looked up): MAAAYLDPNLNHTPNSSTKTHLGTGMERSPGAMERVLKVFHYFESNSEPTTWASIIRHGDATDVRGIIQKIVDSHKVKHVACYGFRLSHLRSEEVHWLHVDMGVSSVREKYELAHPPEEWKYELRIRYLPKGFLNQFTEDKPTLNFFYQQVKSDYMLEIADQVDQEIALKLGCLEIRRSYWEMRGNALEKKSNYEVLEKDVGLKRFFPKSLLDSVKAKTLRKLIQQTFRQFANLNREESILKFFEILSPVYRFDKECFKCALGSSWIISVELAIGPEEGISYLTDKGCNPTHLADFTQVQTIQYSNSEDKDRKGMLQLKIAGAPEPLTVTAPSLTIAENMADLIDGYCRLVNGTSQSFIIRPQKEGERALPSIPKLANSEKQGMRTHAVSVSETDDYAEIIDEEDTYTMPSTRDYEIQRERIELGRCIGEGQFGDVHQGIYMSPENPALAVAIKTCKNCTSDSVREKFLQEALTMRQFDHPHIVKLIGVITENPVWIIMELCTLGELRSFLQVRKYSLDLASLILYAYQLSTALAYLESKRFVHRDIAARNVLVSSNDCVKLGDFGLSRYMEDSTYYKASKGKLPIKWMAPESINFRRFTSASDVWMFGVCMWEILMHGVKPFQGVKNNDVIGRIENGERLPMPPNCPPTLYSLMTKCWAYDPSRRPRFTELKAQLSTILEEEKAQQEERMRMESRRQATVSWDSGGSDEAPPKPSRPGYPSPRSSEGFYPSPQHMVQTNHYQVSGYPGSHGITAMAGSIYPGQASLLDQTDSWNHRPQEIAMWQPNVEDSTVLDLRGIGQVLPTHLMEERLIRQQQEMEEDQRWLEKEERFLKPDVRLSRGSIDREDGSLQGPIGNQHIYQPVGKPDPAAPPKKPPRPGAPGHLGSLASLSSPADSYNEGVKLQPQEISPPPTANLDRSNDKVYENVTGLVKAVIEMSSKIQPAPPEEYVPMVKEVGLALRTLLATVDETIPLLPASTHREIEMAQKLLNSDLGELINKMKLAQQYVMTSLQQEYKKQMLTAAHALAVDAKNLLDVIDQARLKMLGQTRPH
Chain of Luciferin 4-monooxygenase (Photinus pyralis) (P08659 whole entry, looked up): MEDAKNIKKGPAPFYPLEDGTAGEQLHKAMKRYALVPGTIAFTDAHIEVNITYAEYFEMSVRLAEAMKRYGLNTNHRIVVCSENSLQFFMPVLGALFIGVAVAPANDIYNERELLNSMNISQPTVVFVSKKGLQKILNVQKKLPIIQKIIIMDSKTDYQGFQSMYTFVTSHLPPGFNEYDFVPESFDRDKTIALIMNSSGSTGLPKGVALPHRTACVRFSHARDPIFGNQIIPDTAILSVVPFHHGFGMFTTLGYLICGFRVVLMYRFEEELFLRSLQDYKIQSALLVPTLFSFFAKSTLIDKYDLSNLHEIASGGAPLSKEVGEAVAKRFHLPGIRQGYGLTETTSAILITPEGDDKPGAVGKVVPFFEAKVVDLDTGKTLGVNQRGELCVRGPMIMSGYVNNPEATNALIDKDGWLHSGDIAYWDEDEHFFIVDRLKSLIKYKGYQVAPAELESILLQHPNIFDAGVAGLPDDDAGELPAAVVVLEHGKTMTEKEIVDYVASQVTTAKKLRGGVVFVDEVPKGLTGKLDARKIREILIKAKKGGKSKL

Regarding `O[C@@H](Cc1ccccc1)[C@@H](/C=C/c1ccccc1)NCc1ccccc1Br`, the composite z-score is -0.538 in assay [1]; -0.85 in assay [2]; -0.716 in assay [3]; -0.354 in assay [4]; -1.19 in [5]; -1.14 in [6]. For the same compound, the composite z-score is -1.64 in the assay with Lefty1; 0.217 in assay [8]; -1.01 in assay [10]; -0.736 in assay [15]; -0.205 in assay [16]; -2.13 with Torsin-1A (Homo sapiens) [17]. Further, the figures for the composite z-score (in the assay with Torsin-1A (Homo sapiens) [18]; in assay [19]) were -1.9 and -1.08, respectively. Also, the z-score in assay [7] was 0.772; in assay [9] it was 0.284 (inactive); in assay [11], -0.626 (inactive); in [12], -0.662 (inactive); in assay [13], 2.67 (inactive); in assay [14] it was -2.09 (inactive).

`COc1ccc([Si](C)(C)[C@H]2[C@H](CC(=O)N3CCC[C@H]3CO)O[C@@]3(C(=O)N(Cc4cccc(N5CCC5=O)c4)c4ccccc43)[C@@H]2C)cc1`: the composite z-score in [1] was 0.744; in [2] it was 1.24; in assay [3], 0.474; in assay [4] it was 0.734; in assay [5], 1.36; in assay [6] it was 1.55. Further, the composite z-score in the assay with Lefty1 is 1.38; in [8], 0.532; in assay [10], 0.749; in assay [15], 0.0783; in assay [16], -0.0132; with Torsin-1A (Homo sapiens) [17], 0.633. Moreover, the results for the composite z-score (with Torsin-1A (Homo sapiens) [18]; in assay [19]) were 0.594 and 1.49, respectively. Also, the z-score is 1.4 in [7]; -0.493 (inactive) in [9]; -3.02 (inactive) in [11]; 0.596 (inactive) in assay [12]; 1.66 (inactive) in [13]; -1.2 (inactive) in assay [14].

As for `[N-]=[N+]=NCc1ccccc1C[C@]1(C(=O)N2CCOCC2)N=C(c2ccc(OCCCO)cc2)O[C@H]1c1ccccc1`, the composite z-score in assay [1] is 1.22; in assay [2], 0.672; in assay [3], -0.0665; in [4] it was 0.909; in [5] it was 0.826; in assay [6] it was 0.816. For the same compound, the composite z-score in the assay on Lefty1 is 0.0094; in assay [8] it was 0.359; in assay [10], 0.258; in assay [15] it was 0.981; in [16] it was 0.0091; with Torsin-1A (Homo sapiens) [17], 0.0039. The composite z-score in the assay with Torsin-1A (Homo sapiens) [18] is 0.348; in [19] it was -0.147. The z-score is 0.078 in [7]; 0.4 (inactive) in assay [9]; -5.35 (inactive) in assay [11]; -0.764 (inactive) in [12]; 0.391 (inactive) in assay [13]; -1.5 (inactive) in [14].

Consider `C=C(/C(=C/C[C@@H](OC(C)=O)c1ccc(CO)o1)c1cnc2ccccc2c1)C(C)C`, for which the composite z-score in [1] is 0.452; in [2], 1.23; in assay [3], 0.88; in [4], 0.594; in assay [5], 1.4; in [6] it was 1.9. Besides, the composite z-score was 1.37 in the assay on Lefty1; 0.463 in assay [8]; 1.3 in assay [10]; 0.17 in assay [15]; -0.0448 in assay [16]; 2.14 in the assay with Torsin-1A (Homo sapiens) [17]. In addition, the composite z-score in the assay with Torsin-1A (Homo sapiens) [18] was 0.619; in assay [19], 2.04. Besides, the z-score in [7] was -0.527; in assay [9] it was -3.13 (inactive); in assay [11], -0.136 (inactive); in [12] it was -0.171 (inactive); in [13], 0.159 (inactive); in [14], -0.731 (inactive).

In the case of `C[N+](C)(C)CCCC[C@@H]1NC(=O)[C@H]2C[C@@H](C(=O)O)[C@@H](c3cccc(OCCO)c3)N2C1=O`, the composite z-score came out at 3.61 in [1]; 1.21 in assay [2]; 2.21 in [3]; 0.973 in [4]; 1.15 in [5]; 0.9 in assay [6]. Also, the composite z-score in the assay with Lefty1 was determined as 0.804; in assay [8] it was 1.57; in assay [10], 1.93; in assay [15], 3.77; in assay [16] it was 0.893; with Torsin-1A (Homo sapiens) [17], 1.95. Moreover, the composite z-score with Torsin-1A (Homo sapiens) [18] worked out at 2.13; in assay [19], 1.4. Also, the z-score in [7] is 0.455; in assay [9] it was -0.317 (inactive); in [11], 0.0605 (inactive); in [12] it was 0.308 (inactive); in assay [13], -0.138 (inactive); in assay [14] it was 0.629 (inactive).
